Screens: PubChem BioAssay, National Center for Advancing Translational Sciences (NCATS)
ELG1 genotoxic: qHTS screen for small molecules that induce genotoxicity in human embryonic kidney (HEK293T) cells expressing luciferase-tagged ELG1 | HEK293T ELG1-luciferase reporter, luminescence, 16 h | Potency, µM (doses to about 46 µM), inactives show top-dose activity change, positive = activation, usual class: activators | hit rate 1.3% among 330,000 | AID 504466, 2011; further: % of control where 0% means no effect; nearly all actives have a fitted effect of over 60% in size
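HEK293T cells expressing luciferase-tagged ELG1 were treated with compound or DMSO for 16 hr at 37°C. Luciferase activity was then read after 30 min with ONE-Glo at room temperature; rising signal flags genetic stress.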
SMN2 splice enh: qHTS Assay for Enhancers of SMN2 Splice Variant Expression; hit rate 2.8% among 210,000; AID 1458, 2008; Potency, µM (top dose mostly 46.1 µM), without a hit: at the highest dose activity change, positive = activation, most hits filed as activators; HEK293 SMN2-luciferase splicing reporter, luminescence, 30-36 h; further: % of control where 0% means no effect; nearly all actives have a fitted effect of over 55% in size
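HEK293 cells carry an SMN2 […]–luciferase reporter in which exon 7 inclusion puts luciferase in frame. Cells were plated 10-12 h before compound addition, then incubated 30-36 h at 37C. ONE-Glo luminescence was read; sodium butyrate at 4.5 mM final served as control.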
Rab9 prom act: qHTS Assay for Rab9 Promoter Activators; Potency, µM (titrated, usually from 9.22 µM), without a hit: at the top dose activation, negative = inhibition, usual class: activators; hit rate 2.8% among 320,000; Huh7 Rab9 promoter-luciferase reporter, luminescence, 24 h; further: % of control where 0% means no effect; nearly all actives have a fitted effect of over 60% in size
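Quantitative HTS format; Huh7 Rab9-luciferase reporter cells (1500/well) receive compound 2 h post-plating, incubate 24 h at 37 °C, then get luciferase reagent for 10 min before luminescence reading.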
FLuc modulator: qHTS profiling assay for firefly luciferase inhibitor/activator using purifed enzyme and Km concentrations of substrates (counterscreen for miR-21 project); Luciferin 4-monooxygenase (Photinus pyralis), P08659; purified FLuc, Km substrates, luminescence inhibition; Potency, µM (top dose mostly 57.5 µM), without a hit: top-dose activity change, negative = inhibition, actives largely listed as inhibitors; hit rate 6.9% among 360,000;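 further: plate controls were vehicle for no effect and reference inhibitor for full effect; nearly all actives have a fitted effect of over 55% in size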
Target sequence (P08659 whole entry, looked up): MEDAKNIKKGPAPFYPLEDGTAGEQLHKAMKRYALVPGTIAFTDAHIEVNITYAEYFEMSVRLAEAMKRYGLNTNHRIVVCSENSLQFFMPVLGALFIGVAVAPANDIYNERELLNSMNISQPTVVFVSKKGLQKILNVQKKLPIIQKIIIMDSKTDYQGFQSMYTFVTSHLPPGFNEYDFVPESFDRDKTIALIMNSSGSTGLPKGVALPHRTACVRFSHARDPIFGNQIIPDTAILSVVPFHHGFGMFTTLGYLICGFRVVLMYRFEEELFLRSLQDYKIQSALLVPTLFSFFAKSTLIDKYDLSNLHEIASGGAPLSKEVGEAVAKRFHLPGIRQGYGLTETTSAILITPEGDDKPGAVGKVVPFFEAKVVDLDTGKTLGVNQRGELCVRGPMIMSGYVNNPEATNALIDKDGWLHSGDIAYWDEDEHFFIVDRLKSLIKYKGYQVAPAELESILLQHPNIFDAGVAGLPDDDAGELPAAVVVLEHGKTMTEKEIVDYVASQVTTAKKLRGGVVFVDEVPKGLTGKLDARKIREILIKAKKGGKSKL
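Biochemical qHTS of compounds, final roughly 60 µM downward over six points, against 10 nM purified firefly luciferase using Km concentrations of substrates (10 uM D-luciferin, 10 uM ATP) in Tris acetate pH 7.5 buffer; luminescence output.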
NPC1 prom act: qHTS Assay for NPC1 Promoter Activators; Huh7 NPC1 promoter luciferase reporter, 24 h; hit rate 2.4% among 320,000; Potency, µM (series often up to 9.22 µM), for the others: top-dose activation, actives largely listed as activators; AID 485313, 2010; further: % of control where 0% means no effect; nearly all actives have a fitted effect of over 60% in size
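Huh7 reporter cells (NPC1 promoter driving luciferase) are dosed with compound for 24 h at 37 °C, 5% CO2; luciferase detection reagent is then added and luminescence measured after 10 min at ambient temperature.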
p53 reactivator: qHTS assay for re-activators of p53 using a Luc reporter; H1299 p53-A138V BP100-luciferase reporter, luminescence, 24 h; Potency, µM (series often up to 92.2 µM), for the others: at the top dose activity change, positive = activation, usual class: activators; hit rate 0.063% among 320,000; further: % of control where 0% means no effect; nearly all actives have a fitted effect of over 45% in size
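H1299 (p53-null), stable ts p53-A138V + BP100-Luc; 1000 cells/well, Opti-MEM/10% FBS; cpd 4 pt, 1:5; 24 h, 37 deg C, 5% CO2; detection reagent 10 min RT; luminescence.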
An asterisk follows results filed as active; u = inconclusive; x = no result given; ! = not active in a repeat; [ ] = dose if it differs, or a comment. A selection: hits, their analogues and other compounds. The true share with any hit is near 7.3%. The call rests on the fitted dose curve; in most records, active means well fitted curve in the direction sought with a large enough effect; inconclusive means small, poorly fitted or top-dose-only effect, or another doubt; inactive means no such curve, though single readings can be large; an effect the other way counts as inactive or inconclusive. Potency means the concentration at half of the fitted maximal effect.

SMILES	ELG1 genotoxic	SMN2 splice enh	Rab9 prom act	FLuc modulator	NPC1 prom act	p53 reactivator
COc1cccc2[nH]c(=O)c(-c3ccccc3)cc12	u	x	2.8µM*	12µM*	3.5µM*	u
Fc1ccc(NCc2ccccc2-c2nnc(-c3ccccc3Cl)o2)cc1	x	6%	x	6µM*	x	x
Cc1ccc(COC(=O)c2ccc3ccccc3n2)cc1	2%	x	4%	15µM*	0%	25%
CCN1CCN(c2csc3ccc(Cl)cc3c2=O)CC1	x	x	x	15µM*	x	x
CC(CC(=O)c1cccs1)CC(=O)c1cccs1	29%	u	2.8µM*	21µM*	2.8µM*	u
O=C(CCS(=O)(=O)c1cc(Br)cc2c1N(C(=O)C1CC1)CC2)Nc1ccc(F)cc1	x	24%	x	0%	x	x
COc1ccc(-c2noc(-c3ccccc3-c3ccccc3)n2)cc1	1%	-9%	-7%	u	0%	-4%
CNc1nnc(-c2ccc(N(C)C)cc2)s1	u	2.8µM*	0.45µM*	2.1µM*	0.56µM*	40%
CN(C)c1ccc(C2=NOC(CN3C(=O)c4ccccc4S3(=O)=O)C2)cc1 (centres undefined)	u	13µM*	0.63µM*	3µM*	3.2µM*	u
CCCCC[C@H](O)/C=C/C=C\C/C=C\CCCCC(=O)O	x	-10%	x	x	x	x
COc1ccccc1Oc1ccc(N/C=C/C(=O)c2ccco2)cc1	u	11µM*	1.4µM*	5.4µM*	3.2µM*	11%
Cc1ccc(-c2cc(C(=O)Nc3nn[nH]n3)c3ccccc3n2)cc1	-2%	-10%	3%	3.8µM*	7%	-2%
COc1cc(/C=N\NC(=O)c2ccc(-c3ccccc3)cc2)cc(Br)c1O	-11%	x	5%	11µM*	0%	8%
Clc1ccc(Oc2cnc3ccccc3n2)cc1	-6%	0%	8%	u	20%	5%
Cn1cccc1C(=O)N1CCC2(CCCN(c3ccccn3)C2)CC1	x	-4%	x	x	x	x
O=C(NCCn1ccc2ccccc21)c1ccc2c(c1)OCO2	2.3µM*	8.9µM*	1.1µM*	6.7µM*	0.89µM*	u
CC(C)c1ccc(S(=O)(=O)Nc2ccc(N3CCOCC3)cc2)cc1	1%	x	-2%	1%	0%	18%
CC(=O)N(C)C(c1ccc(N(C)C)cc1)c1nnnn1-c1c(C)cccc1C (centres undefined)	0%	-3%	-4%	-1%	2%	-2%
Cc1ccc2nc(SC(C)C(=O)N3CCCC3)[nH]c2c1 (centres undefined)	u	11µM*	u	u	15%	26%
Cc1ccccc1S(=O)(=O)c1cc2ccccc2nc1N	-3%	-10%	1%	4%	-1%	-5%
O=C(/C=C/c1cccc2ccccc12)c1ccncc1	-6%	-61%	-8%	9.5µM*	-8%	u
COc1cc(NC(=O)c2cc3cc4ccc(C)cc4nc3o2)cc(OC)c1OC	x	-25%	x	-5%	x	x
CCN(CC)CCCN=C(C)C1=C(O)c2ccccc2C1=O	0%	x	3%	2%	-2%	-3%
CCCCC(CC)COC(=O)COc1ccc(Cl)cc1Cl (centres undefined)	x	8%	x	x	x	x
O=C1N(c2ccccc2)CCN1c1ccccc1	u	x	1.1µM*	1.5µM*	0.5µM*	u
SMILES	ELG1 genotoxic	SMN2 splice enh	Rab9 prom act	FLuc modulator	NPC1 prom act	p53 reactivator
Cc1cccc(CC(C)NC(=O)c2cc(COc3ccc(C)c(C)c3)on2)n1 (centres undefined)	18%	x	u	21µM*	u	10%
CCOC(=O)c1c(C)[nH]c(C)c1S(=O)(=O)N1CCC(C(=O)Nc2ccccc2CC)CC1	x	x	x	-7%	x	x
NNc1nc2c(-c3ccc(Cl)cc3)nnn2c2ccccc12	13%	13µM*	2.5µM*	u	4µM*	23%
COc1ccc(N=Cc2ccc[nH]2)cc1	18%	6%	-4%	9.5µM*	2%	1%
CCC(Cn1nnc2ccccc2c1=O)NC(=O)Nc1ccc(C)c(C)c1 (centres undefined)	x	-2%	x	-7%	x	x
CCOc1ccc(N2CC(NC(=O)C3CCCCC3)CC2=O)cc1 (centres undefined)	x	x	x	2%	x	x
Clc1ncccc1-c1nnn(-c2ccccc2)n1	6.5µM*	x	1.4µM*	2.4µM*	1.1µM*	14%
O=C(Nc1cccc2ncccc12)c1ccc2c(c1)OCCO2	u	-16%	8%	u	9%	15%
Cc1cccc(N2CCN(C(=O)CS(=O)(=O)Cc3nc(-c4ccccc4C)oc3C)CC2C)c1 (centres undefined)	x	-53%	x	-13%	x	x
Cc1nc2c(C(=O)N3CCCCC3)cnn2c(C)c1Cc1ccccc1F	u	u	1.6µM*	u	1.6µM*	u
N#C/C(=C/c1ccc(N2CCOCC2)o1)c1nc2ccccc2[nH]1	2.3µM*	2µM*	1µM*	0.54µM*	3.5µM*	x
Cc1ccc(C(=O)N(Cc2ccc(N(C)C)cc2)CC2CCCO2)cc1 (centres undefined)	x	-1%	x	-7%	x	x
O=C(CSc1nc(-c2ccc(F)cc2)nc2c1Cc1ccccc1O2)Nc1ccc(C(=O)O)cc1	5%	-6%	1%	u	-2%	-2%
Cn1c2ccccc2c2ncn(CCCN3CCOCC3)c(=O)c21	15%	u	3%	-1%	-4%	7%
COc1ccc(C)cc1NC(=O)CCS(=O)(=O)c1cc2c3c(c1)CCN3C(=O)CC2	x	x	x	2%	x	x
O=C(Nc1cc(-c2ccccc2)cs1)c1ccco1	16µM*	x	3.5µM*	7.6µM*	u	7%
COC(=O)COc1cccc(NC(=O)c2ccc(Cl)cc2)c1	-5%	0%	-9%	27µM*	-2%	2%
CCC(C)(C)NC(=O)Cc1ccccc1OC	0%	29%	9%	2%	-1%	-9%
COc1ccc2c(c1)S/C(=C\C(=O)c1ccncc1)N2C	21µM*	2%	u	6.7µM*	u	22%
O=C(O)c1cc(N=Nc2ccc([N+](=O)[O-])cc2)ccc1O	x	14µM*!	x	x	x	x
Cc1ccc(NC(=O)CSc2nnc(-c3cc4occc4n3C)n2-c2ccccc2C)c(C)c1	x	x	x	-12%	x	x
O=C1C=C(N2CCCCCC2)C(=O)N1c1ccc(Cl)cc1	u	x	2.2µM*	2.1µM*	1.6µM*	25%
Cc1ccccc1NC(=O)c1sc2nc3n(c(=O)c2c1C)CCC3	x	x	x	-3%	x	x
